Assay results reported in PubChem BioAssay (NCI).
Where “and” joins values, the source holds several entries; their conditions need not be identical. Identical values can stand only once. This is part of a sample that, as a whole, favours compounds with a hit. Of some 83,000 tested, about 20% had one in any assay.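 Testing used 96-well plates and a 48-hour single-concentration exposure. Example: -40 means 40% of the starting cells died.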 Unmarked numbers belong to inactive results. Calls of active or inactive are those of the source. How the source made its calls: active means growth percent below 10; inactive means the rest.

Test system: MDA-MB-468 breast
Test: NCI-60 one-dose screen, 48 h (100 = growth as untreated, 0 = no growth, -100 = all killed)
Settings: 10 µM unless noted

Structure (SMILES)	growth
O=C(c1ccccc1)[C@H]1[C@@H]2CCCN2[C@]2(C(=O)Nc3ccc(F)cc32)[C@]12C(=O)Nc1ccccc12	96.2%
CC1=CC(O)C2CC1C2(C)C (stereo not drawn)	105% and 100%
Cc1ccc(NC(=O)Nc2ccc(-c3cccnc3)cc2N2CCC(CO)CC2)cc1	-16.6% (active)
O=C(N/N=C\c1ccc(Cl)cc1Cl)c1ccncc1	110%
Cc1[nH]n(-c2ccccc2)c2nc3nncc3c(-c3ccc(Cl)cc3)c12	95.1%
CCNc1nc(S(=O)(=O)CC)nc2ccccc12	76.4%
CCc1nc2ccccc2[nH]1	109%
NC(N)=NS(=O)(=O)c1ccc(Nc2ccc3nnc(-c4ccncc4)n3n2)cc1	96.6%
c1cn2cc(-c3ccc4ncn(C5CCCCC5)c4c3)nc(-c3ccc4c(c3)ncn4C3CCCCC3)c2n1	-20.2% (active)
O=C1/C(=C/c2ccc([N+](=O)[O-])cc2)COc2ccc(O)cc21	77.3%
Cn1c(SCC(=O)c2ccc(F)cc2)nc2ccccc2c1=O	79.4%
CN1C(=O)/C(=C/c2ccc(C(=O)Nc3ncc(Cc4cccc(Cl)c4)s3)cc2)SC1=S	37.7%
Cc1cccc(/C=C\C(=O)c2ccc(Cl)cc2)c1	106% and 90.9%
CSC1=Nc2c(c(C)c(-c3ccccc3)n2CCCCl)C2=NC(=O)CN12	47.3%
CC1CCN(CCOc2ccc(CNc3ccc4nc(CCC5CCCCC5)[nH]c4c3)cc2)CC1	14.2%
CC(=O)Nc1ccc(S(=O)(=O)Cl)cc1	95%
COc1cccc(-c2nn(C(C)(C)C)cc2-c2ccnc(NCCCNS(=O)(=O)c3ccc(C)cc3)c2)c1	104%

Structure (SMILES)	growth
CCOc1ccc2c(c1)c(C)cc(C)[n+]2CC	9.85% (active)
Cc1ccc(Cl)cc1NC(=O)CCl	73.5%
C/C(=N\O)c1ccc(Cl)cc1	108%
CCCCCc1cc[n+](CC(=O)c2ccccc2)cc1	86.9% and 76%
CC(C)C/C=C/C=C/C(=O)N[C@@H](CC(N)=O)C(=O)N[C@@H]1C(=O)N[C@H](c2ccc(O)cc2)C(=O)N[C@H](CCCN)C(=O)N[C@H]([C@@H](C)O)C(=O)N[C@H](c2ccc(O)cc2)C(=O)N[C@H](c2ccc(O)cc2)C(=O)N[C@H]([C@H](C)O)C(=O)N[C@H](Cc2ccccc2)C(=O)N[C@H](CCCN)C(=O)N[C@H](c2ccc(O[C@H]3O[C@@H](CO)[C@@H](O)[C@@H](O)[C@H]3O[C@@H]3O[C@H](CO)[C@H](O)[C@H](O)[C@@H]3O)cc2)C(=O)N[C@H]([C@H](C)O)C(=O)N[C@H](c2ccc(O)cc2)C(=O)NCC(=O)N[C@H](CC(C)C)C(=O)N[C@H](C)C(=O)N[C@H](c2ccc(O)c(Cl)c2)C(=O)O[C@@H]1C(N)=O	66.7%
COc1cc2c(=O)n(CCCN(C)C)c3c4cc5c(cc4ccc3c2cc1OC)OCO5	57.7%
CNC(=O)c1cc(-c2ccc(NS(=O)(=O)c3ccc(C)cc3)cc2)nc2cccnc12	71.1%
C[C@H](CCC(=O)O)[C@H]1CC[C@H]2[C@@H]3CC[C@@H]4/C(=C\c5ccco5)C(=O)/C(=C\c5ccco5)C[C@]4(C)[C@H]3CC[C@]12C	41.1%
CCN(CC)C(=O)C1(C)CCCC2(C)c3cc(OC(C)=O)ccc3CCC12 (stereo not drawn)	56.9%
CCOC(=O)C1=C(N)Oc2c(sc3c(F)cccc23)C1c1ccc(O)cc1 (stereo not drawn)	15.3%
COc1ccc(OC)c(/C=C/c2nnc(Nc3ccc(Cl)cc3)o2)c1	66%
O=S(=O)(NCCCNc1nccc(-c2[nH]c(-c3ccccc3)nc2-c2ccc(Cl)c(O)c2)n1)c1cccc(F)c1	50.9%
O=C(O[C@@H]1Cc2c(O)cc(O)cc2O[C@@H]1c1cc(O)c(O)c(O)c1)c1cc(O)c2c(c1)OCO2	109%
COc1ccc(S(=O)(=O)Nc2cc(/C=C\c3cc(OC)c(OC)c(OC)c3)cc(OC)c2OC)cc1	19.5%
Cc1ccc(N2C(=O)C=CC2=O)cc1	-25.2% (active)
Oc1ccc(C(c2ccc(O)cc2)C(Cl)(Cl)Cl)cc1	90%
